# Screen size: about 69,000 compounds; about 8,600 (12%) showed an effect of 50% or more. Shown is part of a subset that was picked to be rich in strong results.
# Test system: Plasmodium berghei
# Experiment: Screen against P. berghei liver stage (PbLuc), transformed with Luciferase, at 10uM
# Assay type: functional, HepG2
# Conditions: tested at 10 uM
row,SMILES,INHIBITION [%]
1,Cc1cccc(COc2ccc(C(C)N)cc2)c1 (stereo not drawn),83
2,Cc1nc(C2(O)CCCNCC2)sc1CCOc1ccccc1Cl (stereo not drawn),55.6
3,N#CC1(NC(=O)c2ccc(-c3nc(C4CC4)n[nH]3)cc2)CCSC1 (stereo not drawn),22
4,CCc1nccn1C1CCCN(C(=O)c2ccc3[nH]cnc3c2)C1 (stereo not drawn),3.16
5,CC(C)C(=O)NCCc1nc(-c2ccncc2)n[nH]1,28.2
6,CC(=O)N1CCN(C(=O)C(C)OCC(F)(F)F)CC1 (stereo not drawn),-22.8
7,Cc1ccccc1CNC(=O)N1C[C@@H]2C[C@H](C(=O)N3CCCC3)[C@H](C1)O2,-16.9
8,COc1cc(C)nc(N2CCN(Cc3nccn3C)CC2)n1,41.4
9,N#Cc1ccccc1N1CCCN(C(=O)CCc2ccsc2)CC1,19.2
10,COCCn1cnc2ccc(NC(=O)C(C)C)cc2c1=O,39.2
11,O=C(c1ccsc1)N1CCO[C@@H]2CN(Cc3ccccn3)CC[C@@H]2C1,-31.3
12,CC(C)c1nnc2ccc(N3CCC(C(=O)Nc4nccs4)CC3)nn12,79.8
13,CCn1nc2c(cc1=O)CN(CC(=O)Nc1nnc(C)s1)CC2,-29.8
14,O=C(NCCc1cccs1)[C@]12COC[C@H]1CN(C1CCOCC1)C2,61.1
15,O=C(N1CCOCC1)N1CCC(Nc2ccncn2)CC1,29.4
16,O=c1ccc(-c2ccccc2F)nn1CN1CCCCCC1,-22.9
17,O=C(C1CC1)N1CC2(CCNCC2)C1,-1.12
18,Cn1ccnc1CN1CCCN(C(=O)COC2CCCC2)CC1,-11.4
19,O=C1NC2(CCN(CC(=O)N3CCOCC3)CC2)Nc2ccc(Br)cc21,23.89
20,CNc1cc(C2CN(C(=O)c3ccn(C)n3)CCO2)nc(C)n1 (stereo not drawn),-29
21,O=C(NCC1CCCCC1)N1C[C@@H]2C[C@H](C(=O)N3CCCC3)[C@H](C1)O2,48.2
22,O=C(NCCCn1cncn1)N1CCC(N2CCCCC2)CC1,-17.167
23,COCCOc1ccnc(-c2noc([C@@H]3CCCN3CC3CC3)n2)c1,18.4

row,SMILES,INHIBITION [%]
1,O=C(NC[C@H]1OC[C@@H](NC2CCC(F)(F)CC2)[C@@H]1O)Nc1ccccc1,25.3
2,CCn1ncc(S(=O)(=O)N[C@@H]2CC[C@@H](n3ccnc3C)[C@@H]2O)c1C,4.9
3,CCN1CCCn2c(nc(CNC(=O)c3cnoc3C)cc2=O)C1,-24
4,c1cncc(C2COC3(CCN(Cc4ccsc4)CC3)C2)c1 (stereo not drawn),46.1
5,CC(=O)N(CCc1ccccc1)CC(=O)NC1(C#N)CC1,-3.39
6,O=C(Cc1ccsc1)N1CCn2cc(CN3CCCC3)nc2C1,-63.2
7,Cc1cnc(C(=O)N2CCN(c3ncc4c(n3)CCOC4)CC2)cn1,27.4
8,COC(=O)c1ccc(N2CCC(c3ccccc3)CC2)nn1,-18.5
9,Cc1ccc2[nH]c(C(=O)N3CCC4(CC3)C(=O)NCCN4C)nc2c1,10.4
10,O=C(c1cccs1)N1CC[C@@H]2CN(C3CCOCC3)CCO[C@@H]2C1,45.7
11,CNCCc1nc2cc(Cl)ccc2[nH]1,31.9
12,CCCc1nc(N(C)CCc2noc(C(C)C)n2)c2cnn(C)c2n1,42.3
13,O=C1COC2(CCN(c3ccccn3)CC2)CN1,-23.3
14,C=C(C)CN1CCCC(CNS(C)(=O)=O)C1 (stereo not drawn),12
15,CN(C)CCN1CCO[C@@H]2CN(C(=O)c3cccs3)CC[C@@H]2C1,15.9
16,Cc1nc(N2CCN(S(C)(=O)=O)CC2)cc(-n2cnc(C)c2C)n1,23.9
17,Cc1cccnc1CCNCC1(O)CCCN(CC2CCCCC2)C1=O (stereo not drawn),25.8
18,COc1ccc2c(ccn2CCN)c1,34.7
19,CC1CCCCN1C(=O)Cn1cnc(C#N)n1 (stereo not drawn),69.3
20,Cc1cc2ccccc2n1CCC(=O)N1CCN(C)CC1C(N)=O (stereo not drawn),34.9
21,O=C(CN1CCOC(Cn2cccn2)C1)NCc1ccccn1 (stereo not drawn),11.2
22,c1cncc(OCC2CN(Cc3ccsc3)Cc3nccn3C2)c1 (stereo not drawn),39.2
23,CC(C)c1cccc(S(=O)(=O)NCCCN2CCC(O)CC2)c1,62.3

row,SMILES,INHIBITION [%]
1,Cc1noc([C@]23COC[C@H]2CN(C(=O)Cc2ccsc2)C3)n1,38.5
2,CS(=O)(=O)c1ccc(NC(=O)CSC(F)(F)F)cn1,39.8
3,Cc1ccc(C(CNC(=O)c2cc(CC(C)C)nn2C)N(C)C)cc1 (stereo not drawn),-28.8
4,O=C(NCc1cc(C2CC2)n(C2CCCC2)n1)C1CC1,44.4
5,CS(=O)(=O)CCSc1cccc(C#N)c1,7.84
6,CC(NC(=O)C1CC1)C(=O)N(C)Cc1ccsc1 (stereo not drawn),16.1
7,CN(C)Cc1ccc(C(=O)N2CCCC(COc3ccc(F)cc3)C2)o1 (stereo not drawn),63
8,Cc1nc(N(C)C)nc(C)c1NS(=O)(=O)c1ccc(OC(F)(F)F)cc1,-2.09
9,c1cc2nc(C3CCN(CC4CC4)CC3)nn2cc1N1CCCC1,8.47
10,O=S(=O)(C1CC1)N1Cc2[nH]nc(COCC3CC3)c2C1,36.4
11,Cn1cc(CN2CCCN(C(=O)c3cn4ccccc4n3)CC2)cn1,56.6
12,Cc1c(CN2CC[C@@H](N3CCC(O)CC3)[C@H](O)C2)[nH]c2ccc(Cl)cc12,36.2
13,CN1CC(=O)N(c2ccsc2)CC12CCN(C(=O)c1ccc[nH]1)C2 (stereo not drawn),15.9
14,CNC(=O)CCc1cc(C2CCCN2C(=O)CO)nc(C)n1 (stereo not drawn),29.4
15,COCCOCC(=O)N1CCc2cc(Cl)cc(Cl)c2C1,1.86
16,FC(F)(F)COc1cccc(-c2nc3c([nH]2)CCNC3)c1,36.6
17,NC(=O)c1cc(C2CCCN(C(=O)CCc3cccs3)C2)n[nH]1 (stereo not drawn),17.5
18,Cc1ccc(C(=O)NCCCNS(C)(=O)=O)cc1C,-43.2
19,Cc1cccc(N2CCN(CCC(=O)NCc3ccc(C)s3)CC2)c1,71.2
20,CC(NC(=O)CSCC#N)c1ccccc1 (stereo not drawn),55.5
21,CCc1c(O)nc(SCC(=O)Nc2ccccc2)n(C(C)CC)c1=O (stereo not drawn),56.1
22,Nc1nnc(Cn2nnc(-c3ccccc3F)n2)s1,61.8
